Only some compounds are listed: those with a hit (about 21% of all), similar ones and a draw of the others.
IL1B secr inh: inflammasome signaling inhibition, IL-1 beta readout. actives 4.7% (n = 360,000). activity change, % at 57.5 µM. THP-1 LPS/ATP IL-1B secretion, AlphaLISA, 16 h; stronger effect = lower value; in the data active = activity change below about -50%; inconclusive = mostly about -30% to -49%
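THP-1 cells pretreated 1 hr with compounds (up to 57.5 uM final), then stimulated with LPS (250 ng/mL final) plus ATP (1.25 mM final); secreted IL-1B measured by AlphaLISA after 16 hr, decreased signal indicating inhibition.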
TDP1 cell noCPT: qHTS for Inhibitors of human tyrosyl-DNA phosphodiesterase 1 (TDP1): qHTS in cells in absence of CPT. actives 15% (n = 420,000). Potency, µM (highest dose often 46.2 µM), actives largely listed as inhibitors. DT40 Tdp1-/- hTDP1 cells, no CPT, ATP luminescence, 48 h. AID 686978, 2013; also: nearly all actives have a fitted effect of over 55% in size
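Growth of hTDP1-complemented DT40 Tdp1-knockout cells is measured by ATP luminescence after at least 48 hr compound exposure at 37 °C, with DMSO substituting for the 20 nM CPT used in the parallel screen.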
ELG1 repair inh: blocks ELG1-dependent DNA repair in HEK293T cells | HEK293T ELG1-luciferase reporter, luminescence, 16 h; DNA damage induced by 5-fluorouridine | Potency, µM (series often up to 46.1 µM), most hits filed as inhibitors | actives 2.3% (n = 330,000) | AID 504467; also: nearly all actives have a fitted effect of over 55% in size
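HEK293T cells expressing luciferase-tagged ELG1 (2,000/well) received 5-Fluorouridine plus compound or DMSO for 16 hr at 37 °C. Luciferase was read by ONE-Glo luminescence after 30 min at room temperature.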
DT40 TDP1 CPT: growth inhibition of DT40 Tdp1-/-;hTDP1 cells with camptothecin (screen for TDP1 inhibitors); chicken DT40 Tdp1-/-;hTDP1 cells + 20 nM CPT, ATP luminescence, 48 h; Potency, µM (highest dose often 46.2 µM), actives largely listed as inhibitors; actives 12% (n = 420,000); AID 686979; also: nearly all actives have a fitted effect of over 55% in size
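Chicken DT40 Tdp1-/- cells complemented with human TDP1, 400 cells/well, exposed to compounds plus 20 nM camptothecin for at least 48 h at 37 C; viability read as ATP content by CellTiter-Glo luminescence.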
RORgamma inh: blocks mouse ROR gamma transcriptional activity; P51450; Drosophila S2 Gal4-RORgamma UAS-luciferase reporter, 20 h; Potency, µM (top dose mostly 53.6 µM), most hits filed as inhibitors; actives 5.4% (n = 310,000); AID 2551; also: nearly all actives have a fitted effect of over 60% in size
Target sequence (P51450 whole entry, looked up, the tested form may be a part): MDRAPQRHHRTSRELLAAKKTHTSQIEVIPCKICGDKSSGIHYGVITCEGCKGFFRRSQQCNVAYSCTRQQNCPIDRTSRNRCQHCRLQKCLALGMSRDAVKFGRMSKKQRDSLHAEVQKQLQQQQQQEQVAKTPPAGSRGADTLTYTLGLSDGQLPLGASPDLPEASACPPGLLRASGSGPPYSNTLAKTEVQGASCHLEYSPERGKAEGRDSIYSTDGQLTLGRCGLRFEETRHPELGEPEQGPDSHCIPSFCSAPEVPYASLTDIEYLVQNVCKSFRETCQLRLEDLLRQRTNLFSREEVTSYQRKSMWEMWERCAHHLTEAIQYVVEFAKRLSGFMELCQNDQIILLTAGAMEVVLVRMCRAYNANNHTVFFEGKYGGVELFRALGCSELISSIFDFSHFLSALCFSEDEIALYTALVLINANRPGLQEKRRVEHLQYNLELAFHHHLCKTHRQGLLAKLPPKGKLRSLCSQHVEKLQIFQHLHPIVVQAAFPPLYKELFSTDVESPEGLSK
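Stable Schneider cell line, Gal4 DNA-binding domain fused to ROR gamma, UAS-luciferase. Cmpd 1 hr RT → CuSO4 700 uM final → 20 hr RT → luciferase reagent 10 min → luminescence.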
VP16 counter: Gal4-VP16 reporter inhibition counter-screen; Drosophila S2 Gal4-VP16 UAS-luciferase, luminescence, 20 h; Potency, µM (titrated, usually from 53.6 µM), most hits filed as inhibitors; actives 3.5% (n = 310,000); AID 2546;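 also: Gal4-VP16 expression switched on by copper sulfate through the metallothionein promoter; nearly all actives have a fitted effect of over 50% in size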
Numbers stand for hits; . = inactive; ? = inconclusive; / = not tested or not shown; [ ] = remark or other dose. Unless noted, calls follow the shape of the dose curve; as a rule, active = well fitted curve in the direction sought with a large enough effect; inconclusive = small, poorly fitted or top-dose-only effect, or another doubt; inactive = no such curve, though single readings can be large; an effect the other way counts as inactive or inconclusive.

SMILES	IL1B secr inh	TDP1 cell noCPT	ELG1 repair inh	DT40 TDP1 CPT	RORgamma inh	VP16 counter
CC(=O)CCC1C2C(O)C(C(C)C)C(OC(=O)/C=C/c3ccccc3)CC12C (centres undefined)	.	25.9µM	?	18.4µM	.	?
COc1ccc(NC(=O)Cn2c(=O)oc3cc(S(=O)(=O)NC(C)C)ccc32)cc1OC	/	?	/	.	/	/
O=C(N/N=C/c1ccccn1)c1ccc(Br)o1	.	?	.	?	12.6µM	?
CCCC(=O)N(CCN(C(=O)CCC)c1ccccc1)c1ccccc1	.	21µM	.	12µM	.	.
O=C(COc1ccc(Br)cc1Br)NC(=S)Nc1cccc(CO)c1	.	.	?	?	1.41µM	8.91µM
COc1ccc(NC(=O)N(C)C[C@@H]2OCc3ccccc3-c3c(n(C)c4ccccc34)C(=O)N([C@H](C)CO)C[C@H]2C)c(OC)c1	?	?	/	15µM	/	/
FC(F)(F)c1ccccc1Cc1c(-c2ccccc2)nc2ccc(Br)cn12	.	?	/	?	/	/
CCOc1ccc(NC(=O)c2c(NCc3cccs3)sc3c2CCCCC3)cc1	/	23µM	/	?	/	/
COc1ccc(NS(=O)(=O)c2ccc(N/N=C(\C)c3ccncc3)c([N+](=O)[O-])c2)cc1	.	7.31µM	18.4µM	11.6µM	.	.
CCC(CC)C(=O)c1c[nH]c(C(=O)NC2CCCCCC2)c1	-66.1	.	.	.	.	.
COC(=O)[C@@]1(Cc2ccc(F)cc2)[C@H]2c3cc(C(=O)N(C)C)n(Cc4ccc(O)c(OC)c4)c3C[C@H]2CN1C(=O)c1ccccc1	/	/	/	/	?	.
CCC(=O)N1CCC(C)(C(=O)Nc2ccc3c(c2)OCO3)C1 (centres undefined)	.	.	/	?	/	/
COC(=O)[C@@H]1CC[C@H](C)[C@@H](c2ccc(C)cc2)N1C(=O)c1ccc(/C=N\O[C@@H](C)c2cn([C@H]3COC[C@H]3O)nn2)cc1	/	/	/	/	.[10 µM]	.[10 µM]
COc1ccc(CN2C(=O)c3oc4ccccc4c(=O)c3C2c2ccc(O)cc2)cc1 (centres undefined)	/	.	/	.	/	/
O=C(CC(C(=O)O)n1ccnc1)c1ccc(Cl)cc1 (centres undefined)	/	7.1µM	/	7.1µM	/	/
Cc1cccc(NC(=O)CCS(=O)(=O)c2cc3c(cc2Cl)NC(=O)CO3)c1	.	?	.	18.4µM	.	.
COc1c2c(cc3c1C(CC(O)C(C)C)N(C)CC3)OCO2 (centres undefined)	/	.[9.04 µM]	/	.[9.04 µM]	.	.
CCC(C)NC(=O)C1CCC(=O)N1CCc1ccccc1 (centres undefined)	.	.	.	.	.	.
Cc1cc(C(=O)NCCCN2CCN(c3cc(Cl)ccc3C)CC2)n(-c2ccccc2)n1	.	?	?	10µM	.	.
COc1ccc(-c2nc(-c3ccccn3)nc(N3CCN(C)CC3)c2C#N)cc1	?	.	?	.	1.4µM	.
Cc1cc(N2CCN(S(=O)(=O)c3ccc(Br)cc3)CC2)n2ncnc2n1	.	.	.	.	.	.
CCN1CCN(c2c(S(=O)(=O)c3ccc(C)c(C)c3)cnc3cc(OC)c(OC)cc23)CC1	/	?	/	15µM	/	/
Cc1ccc2cc(CN(Cc3nnnn3C3CCCC3)C3CCCCC3)c(=O)[nH]c2c1C	.	.	.	.	.	.
CN(C)Cc1csc(NC(=O)Nc2cccc(C(F)(F)F)c2)n1	.	18.4µM	/	14.6µM	/	/
CCc1nc2ccc(C(=O)Nc3cccc(NS(C)(=O)=O)c3)cn2c1N(C)Cc1nccn1C	.	.	/	.	/	/
SMILES	IL1B secr inh	TDP1 cell noCPT	ELG1 repair inh	DT40 TDP1 CPT	RORgamma inh	VP16 counter
Cc1[nH]nc(-c2ccc(OCc3cnn(-c4ccccc4)c3)cc2O)c1Oc1ccc(F)cc1	.	?	.	?	7.1µM	10µM
Cc1ccc(C(=O)Nc2ccccc2)cc1S(=O)(=O)N1CCN(C)CC1	.	.	.	.	.	.
Cc1cccc(N2CCN(C(c3ccccc3)c3nnc(-c4ccccc4Cl)o3)CC2)c1C (centres undefined)	/	?	/	21µM	/	/
CCCC(=O)N1CCN(c2nc3c(OC)ccc(Cl)c3s2)CC1	?	.	.	?	.	.
Cc1ccc(S(=O)(=O)NC(=O)COc2ccccc2C)c(C)c1	.	.	.	.	.	?
COc1ccc(-c2cnc(SCC(=O)Nc3ccc4c(c3)OCO4)n2Cc2ccco2)cc1	-73	18µM	?	18µM	.	.
Cc1cc(C(=O)N2CCCC(CO)(Cc3ccc(F)cc3)C2)c(C)o1 (centres undefined)	.	23.1µM	.	23.1µM	.	.
CCCc1nc(SCc2ccc(OCC)cc2)n[nH]1	.	?	.	.	.	.
NS(=O)(=O)c1ccc(NC(=S)NC2CCCCCC2)cc1	.	.	.	.	.	.
Cc1ccc(NC(=O)COc2ccc(/C=N/NC(=O)CSCc3ccccc3)cc2)cc1	.	?	?	?	?	.
CC(C)(C)C(=O)Nc1ccc(N2CCCC2)cc1	.	?	.	?	.	.
O=C(NC(C(=O)N/N=C/c1c2ccccc2cc2ccccc12)c1n[nH]c(=O)c2ccccc12)c1ccccc1 (centres undefined)	?	10.3µM	.	8.2µM	.	.
O=C(COc1ccccc1F)Nc1ccc2nc(SCC(=O)N3CCCC3)sc2c1	/	13µM	/	?	/	/
NC(=O)COC(=O)c1ccc(-c2ccccc2)cc1	.	.	.	.	.	.
Cc1ccc2c(C)cc(=S)[nH]c2c1	.	?	.	?	4µM	?
O=C(C1CCN(c2ncnc3c2nc2n3CCCCC2)CC1)N1CCN(c2ccc(Cl)cc2)CC1	/	.	/	.	/	/
Cc1cc(C(=O)OCC(=O)N(C)c2ccccc2)c(C)o1	.	.	.	.	/	/
O=C(Nc1ccccc1)N1CCCC1	.	.	.	.	.	.
CC(C)C(=O)Nc1ccc(NC(=O)c2ccc([N+](=O)[O-])cc2Cl)cc1	.	18µM	.	?	?	.
